SRC2 TRFRET art: flags TR-FRET format artefacts in PPARgamma SRC-2 recruitment agonist screen. 200,000 tested, 0.4% active. TR-FRET ratio at 8 µM. TR-FRET artefact counter-screen; stronger effect = higher value; in the data active = TR-FRET ratio above about 2000
SRC1 TRFRET art: counter-screen for PPARgamma SRC-1 recruitment agonists: TR-FRET artefact | TR-FRET detection artefact counter-screen, emission ratio; stronger effect = higher value | TR-FRET ratio at 8 µM | 99,000 tested, 0.34% active | AID 1051; in the data active = TR-FRET ratio above about 2300
SRC3 TRFRET art: flags TR-FRET format artefacts in PPARgamma SRC-3 recruitment agonist screen. 99,000 tested, 0.39% active. TR-FRET artefact counter-screen, PPARgamma/SRC-3 format; stronger effect = higher value. TR-FRET ratio at 8 µM; in the data active = TR-FRET ratio above about 2000
PPARg SRC1 recr: promotes SRC-1 coactivator recruitment by human PPARgamma | AID 631 | activation, % at 8 µM | 200,000 tested, 0.41% active | PPARgamma-SRC-1 coactivator recruitment biochemical assay; in the data active = activation above about 19%;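 also: 0% = DMSO and 100% = reference agonist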
Target sequence (P37231 whole entry, looked up): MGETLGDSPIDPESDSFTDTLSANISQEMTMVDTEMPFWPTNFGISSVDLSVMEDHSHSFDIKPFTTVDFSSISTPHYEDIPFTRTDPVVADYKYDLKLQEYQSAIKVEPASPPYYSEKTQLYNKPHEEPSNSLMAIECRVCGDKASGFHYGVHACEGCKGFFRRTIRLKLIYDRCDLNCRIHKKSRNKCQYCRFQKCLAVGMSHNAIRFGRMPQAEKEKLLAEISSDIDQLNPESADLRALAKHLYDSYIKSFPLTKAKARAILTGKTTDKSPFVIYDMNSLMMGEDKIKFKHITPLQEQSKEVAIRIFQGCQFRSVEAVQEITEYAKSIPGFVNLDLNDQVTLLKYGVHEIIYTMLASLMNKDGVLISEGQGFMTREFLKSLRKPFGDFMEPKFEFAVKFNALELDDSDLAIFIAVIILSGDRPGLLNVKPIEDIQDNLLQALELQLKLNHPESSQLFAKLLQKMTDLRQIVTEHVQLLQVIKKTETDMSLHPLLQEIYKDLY
PPARg SRC-3 ag: promotes SRC-3 coactivator recruitment by human PPARgamma. 200,000 tested, 0.26% active. biochemical PPARgamma/SRC-3 coactivator recruitment assay. activation, % at 8 µM; in the data active = activation above about 23%;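 also: 0% = DMSO and 100% = reference agonist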
PPARg SRC2 recr: agonists of SRC-2 recruitment by human PPARgamma. P37231. activation, % at 8 µM. 200,000 tested, 0.34% active. AID 1032. PPARgamma LBD-SRC-2 recruitment, biochemical;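 also: 0% = vehicle and 100% = reference agonist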
PPARg SRC2 conf: confirmation of agonists of SRC-2 recruitment by human PPARgamma; activation, % at 8 µM; shares compounds with PPARg SRC-3 ag; biochemical SRC-2 recruitment by PPARgamma; 790 tested, 52% active;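 also: 0% = vehicle alone and 100% = reference agonist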
PPARg SRC1 conf: confirmation of agonists of SRC-1 recruitment by human PPARgamma | shares compounds with PPARg SRC-3 ag | PPARgamma–SRC-1 coactivator recruitment biochemical assay | activation, % at 8 µM | 790 tested, 43% active | AID 1300; in the data active = activation above about 20%;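 also: 0% = vehicle wells and 100% = reference agonist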
PPARg SRC3 ag: confirmation of agonists of SRC-3 recruitment by human PPARgamma. biochemical PPARgamma-SRC-3 coactivator recruitment, agonist mode. 790 tested, 29% active. activation, % at 8 µM. shares compounds with PPARg SRC-3 ag; in the data active = activation above about 24%;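 also: 0% = vehicle wells and 100% = reference agonist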
* = called active by the depositor; · = not tested or not shown. Sampled rows, rich in hits. Any-hit rate of the full collection: about 0.9%. Rule as the data show it, unless noted: active = activation above about 22%; inactive = the rest.

SMILES | SRC2 TRFRET art | SRC1 TRFRET art | SRC3 TRFRET art | PPARg SRC1 recr | PPARg SRC-3 ag | PPARg SRC2 recr | PPARg SRC2 conf | PPARg SRC1 conf | PPARg SRC3 ag
CCOC(=O)c1c(N)sc(=S)c2c1CCC2 | 2147* | · | · | 19.2* | 34.3* | 27.1* | 6.2 | 5.7 | 6.5
COc1ccccc1CN1C[C@@H]2C[C@@H](c3ccc(C)cc3)N3CCC[C@@]23C1=O | 1331 | 1782 | 1784 | -2.9 | -1.2 | 4.9 | · | · | ·
O=[N+]([O-])c1cc(Br)c(O)c(C=Nc2ccc(N3CCOCC3)cc2)c1 | 2845* | 2849* | 2532* | 61.2* | 45.4* | 64.4* | 11.4 | 15.7 | 8.6
Cc1ccnc(NC(=O)CCCOc2cc(=O)n(C)c3ccccc23)c1 | 1577 | · | · | -7.3 | -4.4 | -0.8 | · | · | ·
COc1ccccc1C1Nc2cccc3cccc(c23)N1 | 1640 | · | · | 19.3* | 11.2 | 19.4 | 10.3 | 7.4 | 6.3
O=C(NCc1ccc2c(c1)OCO2)c1nnc(Cc2ccc(F)cc2)o1 | 1447 | 1946 | 1733 | 0.4 | 3.4 | 1.7 | · | · | ·
CC(C)Sc1ncnc2c1oc1ccccc12 | 1948 | · | · | 36.4* | 38.4* | 33.2* | 45.1* | 32.9* | 29.8*
COc1ccc(C2NC3=C(CCC3)C3(C#N)C(OC)(OC)N=C(N)C23C#N)cc1 (stereo not drawn) | 1639 | · | · | -1.2 | 5.3 | 7.6 | · | · | ·
Cc1ccc(-c2cc(-c3ccccc3)c(C#N)c(N)n2)o1 | 1836 | · | · | 7.7 | -4.4 | 4.7 | · | · | ·
CSC1=NSC2=NC(=O)/C(=C\c3coc4ccccc4c3=O)C(=N)N12 | 1437 | 1656 | 1493 | 24.6* | 28.5* | 14.8 | 9.2 | 9.7 | 21.7
CCOC(=O)Cc1csc(NC(=O)c2sc3nc4c(C)cc(C)cc4cc3c2N)n1 | 1807 | · | · | 16.8 | 26.6* | 9.8 | 9.2 | 5.7 | 4.9
Oc1cc2c(cc1O)C1c3ccc(O)c(O)c3OCC1(O)C2 (stereo not drawn) | 1683 | 2256 | 1777 | 27.1* | 10.1 | 21.6 | 8.7 | 6.4 | 2.3
CCn1c(=O)cc(SCC(=O)NCCCN2CCN(c3ccc(F)cc3)CC2)c2ccccc21 | 3656* | · | · | 87.4* | 101.4* | 80.7* | 38.2* | 23.4* | 25.4*
Cn1c2ccc(F)cc2c2ncn(CCCN(CCO)CCO)c(=O)c21 | 1543 | · | · | 1.5 | -4.5 | 1.9 | · | · | ·
O=C(Nn1c(O)c(C=C2N=c3ccccc3=N2)sc1=S)c1ccc(Cl)cc1 | 1686 | · | · | 3.5 | -0.2 | -4.5 | · | · | ·
Cc1ccc(S(=O)(=O)NN2C(=O)c3ccccc3NC2C)cc1 (stereo not drawn) | 1360 | 1625 | 1510 | -1.7 | -2.3 | 2.6 | · | · | ·
COc1ccc(N2CCN(CCCNC(=S)Nc3c(C)cccc3C)CC2)cc1 | 1580 | 1715 | 1665 | 14.5 | 2.4 | 6.9 | · | · | ·
Cc1cc2nc(-c3ccc(SCC(=O)Nc4ccc(S(=O)(=O)N5CCCC5)cc4)nc3)[nH]c2cc1C | 3000* | 3103* | 3472* | 30.7* | 20.0 | 38.6* | 78.8* | 62.0* | 49.5*
Cc1cc(NC(=O)c2cc(-c3ccc(C)s3)nc3ccccc23)no1 | 1773 | · | · | -4.1 | -1.5 | -3.2 | · | · | ·
O=C(O)CCn1cnc2ccccc2c1=O | 1559 | · | · | -1.4 | -8.4 | -1.6 | · | · | ·
C=CCn1c(-c2cccc(Cl)c2)n[nH]c1=S | 2008* | · | · | 24.9* | 27.8* | 19.9 | 19.8 | 13.9 | 12.6
O=C1c2ccccc2-c2onc3ccc(NCc4ccco4)c1c23 | 1951 | 2253 | 2084* | 31.7* | 20.9 | 35.4* | 22.7* | 14.0 | 12.6
C/C(=N\NC(=O)CC1N=C(Cc2ccccc2)NNC1=O)c1ccc(C)cc1 (stereo not drawn) | 1625 | · | · | 1.3 | -1.3 | 0.0 | · | · | ·
CCOc1ccc(-n2c3nc4ccccc4nc3c3c(=O)n(Cc4ccco4)cnc32)cc1 | 1566 | · | · | 45.2* | 84.0* | 7.2 | · | · | ·
Cc1nc(-c2cccc(C(F)(F)F)c2)sc1C(=O)O | 1724 | 1864 | 1780 | 14.7 | 4.3 | 8.4 | · | · | ·
SMILES | SRC2 TRFRET art | SRC1 TRFRET art | SRC3 TRFRET art | PPARg SRC1 recr | PPARg SRC-3 ag | PPARg SRC2 recr | PPARg SRC2 conf | PPARg SRC1 conf | PPARg SRC3 ag
Nc1ccccc1-c1n[nH]c(=S)s1 | 3141* | 3590* | 3076* | 53.7* | 42.7* | 54.5* | 40.0* | 30.9* | 24.6*
CCOC(=O)c1c(OCC)[nH]c2c1cc(O)c1ccccc12 | 1702 | · | · | 18.9* | 19.5 | 5.5 | 8.1 | 7.6 | 5.2
Clc1ccc2nc(-c3ccc4c(c3)OCO4)cn2c1 | 1519 | 1809 | 1526 | 1.0 | 3.6 | 2.4 | · | · | ·
CCOc1ccc(N/C=C/C(=O)c2ccc(C)cc2)c([N+](=O)[O-])c1 | 1659 | · | · | 24.3* | 18.5 | 13.2 | 2.7 | 2.1 | -3.9
Cc1ccc(-c2cnc(NC(=O)c3cccc(Br)c3)s2)c(C)c1 | 1457 | · | · | -2.0 | -4.3 | -11.7 | · | · | ·
O=C(CCCCCn1c(=S)[nH]c2cc3c(cc2c1=O)OCO3)N1CCN(C(=O)c2ccco2)CC1 | 1629 | · | · | 13.4 | 25.7* | 31.7* | -1.0 | -0.9 | 2.3
CS(=O)(=O)N(CC(=O)N1CCCCC1)c1sc2c(c1C#N)CCCC2 | 1464 | · | · | 3.5 | -5.5 | -7.2 | · | · | ·
Cc1c(C(=O)N2CCOCC2)oc2ccc(S(=O)(=O)N3CCCC3)cc12 | 1485 | · | · | 7.6 | 11.4 | 0.7 | · | · | ·
COc1cc(-c2nc(-c3ccccc3)c(-c3cccs3)[nH]2)cc(OC)c1OC | 1650 | · | · | 6.7 | 0.7 | 9.6 | · | · | ·
COc1ccc(O)c(/C=N/Nc2nc3ccccc3[nH]2)c1 | 1754 | 2218 | 1959 | 7.4 | 21.1 | 26.3* | 7.8 | 8.4 | 9.3
COC(=O)c1ccc(CSc2ncnc3c2oc2ccccc23)o1 | 1972* | · | · | 56.4* | 50.4* | 28.6* | 44.0* | 28.5* | 30.5*
COc1cc(C2C(C(=O)N3CCOCC3)=C(C)NC3=C2C(=O)CCC3)ccc1OC(C)=O (stereo not drawn) | 1371 | · | · | -1.3 | -5.8 | -2.0 | · | · | ·
CC(C)Nc1nc(Oc2ccc(Cl)cc2)cc(C(F)(F)F)n1 | 1676 | · | · | 10.6 | 5.9 | 23.1* | 0.3 | 2.9 | 0.2
Cn1c(O)c(C(C#N)=C2N=c3ccccc3=N2)c2ccccc21 | 1631 | · | · | 22.3* | 15.6 | 13.8 | 7.5 | 6.1 | 12.3
O=c1[nH]c(Nc2nc3ccccc3o2)nc2c1CCCC2 | 1633 | · | · | 3.2 | -5.5 | -4.1 | · | · | ·
COc1ccc(OCC(=O)Nc2cc(-c3nn4c(C)nnc4s3)ccc2C)cc1 | 1633 | · | · | 27.6* | 24.4 | -3.2 | 20.5 | 16.8 | 12.9
